The values below come from PubChem BioAssay.

Active and inactive are the calls of the source.

The target of one test is Albumin (Bos taurus) (UniProt P02769). The test is described as follows: bovine serum albumin binders on microarray, profiling panel, artefact control for SMM control protein annotation, biochemical, small-molecule microarray, Alexa647 label, 635/667 nm fluorescence (AID 1118).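 Also: score merges 667 nm emission intensity and signal-to-noise per printed compound spot.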 Particulars: BSA-A647 binding, fluorescence 635 nm, higher = more signal.
Chain of Albumin (Bos taurus) (P02769 whole entry, looked up): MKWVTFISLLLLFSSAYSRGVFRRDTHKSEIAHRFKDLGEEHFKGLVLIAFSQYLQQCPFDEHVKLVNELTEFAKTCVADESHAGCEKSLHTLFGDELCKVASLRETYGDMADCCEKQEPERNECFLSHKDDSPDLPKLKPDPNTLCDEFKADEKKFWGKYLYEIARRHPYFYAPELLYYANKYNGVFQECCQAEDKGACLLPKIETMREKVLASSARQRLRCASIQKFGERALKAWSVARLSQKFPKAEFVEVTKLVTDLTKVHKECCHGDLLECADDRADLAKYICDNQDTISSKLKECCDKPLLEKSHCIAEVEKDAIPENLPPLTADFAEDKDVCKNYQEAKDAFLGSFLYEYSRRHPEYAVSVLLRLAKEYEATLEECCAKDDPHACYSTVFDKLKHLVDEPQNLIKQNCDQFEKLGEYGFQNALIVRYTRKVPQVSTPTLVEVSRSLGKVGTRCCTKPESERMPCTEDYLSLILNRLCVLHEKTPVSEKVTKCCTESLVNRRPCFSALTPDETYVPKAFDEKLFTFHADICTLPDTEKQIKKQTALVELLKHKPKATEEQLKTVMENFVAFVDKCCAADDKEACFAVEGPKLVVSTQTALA
Test [1] in a line: small-molecule microarray binders of probe aXIP, primary screen, biochemical, NeuroSMM set, 635/667 nm fluorescence (AID 1119).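 Also: probe is the protein aXip251-270 applied at 1 µg/mL to compound-printed slides; binding of probe to printed compounds measured as 667 nm fluorescence plus signal to noise.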 Particulars: higher = more signal, called active from +8 up or from −8 down.
A short description of test [2]: small-molecule binders of probe aNOTCH3, primary screen, biochemical, small-molecule microarray, 635/667 nm fluorescence (AID 1120).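 Also: probe is a biotin-tagged antibody raised against NOTCH3 rather than NOTCH3 protein; score merges spot fluorescence near 667 nm with spot signal to noise.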 The following applies: higher = more signal.
A short description of test [3]: small-molecule binders of probe aNOTCH2, primary screen, biochemical, small-molecule microarray, 635/667 nm fluorescence (AID 1121).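 Also: score merges feature fluorescence read at 667 nm with its signal to noise.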 The following applies: higher = more signal.
The target in test [4] is Carbonic anhydrase 2 (Homo sapiens) (UniProt P00918). The test is described as follows: CAII small-molecule binders, profiling panel, biochemical, small-molecule microarray, Alexa647-labelled CAII (AID 1122). The following applies: CAII-A647 binding fluorescence, higher = more signal.
A short description of test [5]: COS7 lysate on small-molecule microarray, probe aHis, 635 nm (AID 1123).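 Also: z-score combines 667nm fluorescence intensity with signal-to-noise per printed compound spot.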 The following applies: COS7 cell lysate, fluorescence, higher = more signal.
The nature of test [6]: compound binding in COS7 lysate, probe aLAP1, primary screen, cell lysate, small-molecule microarray (AID 1124).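 Also: lysate comes from COS7 cells expressing LAP1 and is applied at 0.3 µg/mL; score merges spot fluorescence near 667 nm with signal-to-noise over triplicate slides.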 Particulars: probe aLAP1, fluorescence, higher = more signal.
The test system of another test is Sam68 (KHDRBS1). The test is described as follows: Sam68 small-molecule binders, primary screen, biochemical, small-molecule microarray, 635 nm fluorescence (AID 1125).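 Also: score merges 667 nm channel intensity with signal to noise over triplicate slides.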 Particulars: small-molecule microarray binding, higher = more signal.
The test system of test [7] is Chordin-like protein 2 (CHRDL2). In words: CHRDL2 small-molecule binders, primary screen, biochemical, small-molecule microarray, 635 nm fluorescence (AID 1126).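 Also: printed compound slides probed with Chrdl2 protein at 4 µg/mL for 1 h at 4 C; score merges 667 nm emission intensity with signal to noise over three replicate slides.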 Particulars: small-molecule microarray binding, fluorescence 635 nm; higher = more signal.
Test [8] has as its target Concanavalin-A (Canavalia ensiformis) (UniProt P02866). In words: ConA small-molecule binders, primary screen, artefact control for SMM control protein annotation, biochemical, small-molecule microarray, Alexa647 label, 635 nm (AID 1127).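 Also: z combines 667 nm emission intensity with signal-to-noise across three replicate slides.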 The following applies: ConA-A647 binding fluorescence, higher = more signal.
Test [9] is described as follows: anti-His antibody binders, primary screen, artefact control for SMM control protein annotation, biochemical, small-molecule microarray, 635 nm fluorescence (AID 1128).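 Also: score merges feature fluorescence with signal-to-noise for each printed compound spot.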 The following applies: anti-His Alexa647 antibody binding, higher = more signal.
The test system of test [10] is Human papillomavirus type 1a E7 protein (residues 1-88). In words: HPV1a E7 small-molecule binders, primary screen, biochemical, small-molecule microarray, residues 1-88, 635 nm (AID 1129). The following applies: small-molecule microarray binding, fluorescence 635 nm; higher = more signal.
The target of test [11] is Focal adhesion kinase 1 (Homo sapiens) (UniProt Q05397). The test is described as follows: small-molecule microarray binders of FAK, primary screen, biochemical, 635/667 nm fluorescence, BSA, DTT (AID 1130).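 Also: composite of spot emission at 667 nm and signal to noise over triplicate slides.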 The following applies: PTK2 binding, 635 nm fluorescence, higher = more signal.
Chain of Focal adhesion kinase 1 (Homo sapiens) (Q05397 whole entry, looked up): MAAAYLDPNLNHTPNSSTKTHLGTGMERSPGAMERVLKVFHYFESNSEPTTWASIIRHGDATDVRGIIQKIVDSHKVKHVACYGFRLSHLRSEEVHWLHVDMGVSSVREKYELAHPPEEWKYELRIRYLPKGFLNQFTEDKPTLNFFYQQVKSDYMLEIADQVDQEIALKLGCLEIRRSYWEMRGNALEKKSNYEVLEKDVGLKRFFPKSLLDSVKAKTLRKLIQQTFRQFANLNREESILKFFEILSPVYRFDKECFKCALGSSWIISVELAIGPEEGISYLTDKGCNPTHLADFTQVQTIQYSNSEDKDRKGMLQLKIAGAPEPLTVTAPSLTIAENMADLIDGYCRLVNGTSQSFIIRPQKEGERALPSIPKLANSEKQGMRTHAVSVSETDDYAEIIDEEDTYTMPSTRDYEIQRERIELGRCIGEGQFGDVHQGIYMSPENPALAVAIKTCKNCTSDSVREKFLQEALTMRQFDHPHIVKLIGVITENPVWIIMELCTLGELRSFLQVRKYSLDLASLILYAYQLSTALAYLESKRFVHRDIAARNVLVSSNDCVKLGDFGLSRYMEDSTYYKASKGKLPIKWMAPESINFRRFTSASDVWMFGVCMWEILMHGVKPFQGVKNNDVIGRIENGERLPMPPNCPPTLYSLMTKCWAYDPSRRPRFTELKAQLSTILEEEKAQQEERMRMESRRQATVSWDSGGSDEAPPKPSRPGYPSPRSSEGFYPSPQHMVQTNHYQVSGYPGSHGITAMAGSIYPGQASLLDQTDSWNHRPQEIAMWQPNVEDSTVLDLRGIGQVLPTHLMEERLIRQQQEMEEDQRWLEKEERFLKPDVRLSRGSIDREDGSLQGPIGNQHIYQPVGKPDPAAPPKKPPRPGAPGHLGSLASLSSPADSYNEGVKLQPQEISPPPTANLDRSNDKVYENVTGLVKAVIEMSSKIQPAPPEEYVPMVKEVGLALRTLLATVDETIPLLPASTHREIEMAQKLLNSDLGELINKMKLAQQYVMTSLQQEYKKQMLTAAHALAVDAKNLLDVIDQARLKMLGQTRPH
Test [12] deals with Fibrinogen (Alexa647-labelled). The test is described as follows: fibrinogen binders on compound microarrays, profiling panel, artefact control for SMM control-protein annotation, biochemical, small-molecule microarray, 635/667 nm fluorescence (AID 1131).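 Also: z-score merges 667 nm fluorescence with per-spot signal-to-noise over triplicate slides.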 Particulars: fibrinogen-A647 binding fluorescence, higher = more signal.
Test [13] deals with Follistatin (Homo sapiens) (UniProt P19883). In words: follistatin binders on small-molecule microarrays, primary screen, biochemical, small-molecule microarray, 635/667 nm fluorescence (AID 1132). The following applies: FST binding, 635 nm fluorescence, higher = more signal.
Chain of Follistatin (Homo sapiens) (P19883 whole entry, looked up): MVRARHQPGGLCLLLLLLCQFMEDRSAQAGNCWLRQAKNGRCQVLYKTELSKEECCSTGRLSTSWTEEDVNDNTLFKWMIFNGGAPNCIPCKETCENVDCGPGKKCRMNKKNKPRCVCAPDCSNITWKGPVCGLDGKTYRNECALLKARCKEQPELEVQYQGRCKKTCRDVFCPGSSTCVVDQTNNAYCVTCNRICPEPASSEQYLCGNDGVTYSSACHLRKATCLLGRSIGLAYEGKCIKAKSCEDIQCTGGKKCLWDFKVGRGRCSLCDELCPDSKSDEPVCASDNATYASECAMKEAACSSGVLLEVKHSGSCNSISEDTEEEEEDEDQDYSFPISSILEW
In test [14] the target is Fibroblast growth factor 2 (Homo sapiens) (UniProt P09038). The test is described as follows: FGF2 binders on small-molecule microarrays, primary screen, biochemical, small-molecule microarray, 635/667 nm fluorescence (AID 1133). The following applies: small-molecule microarray binding, FGF2, fluorescence 635/667; higher = more signal.
Chain of Fibroblast growth factor 2 (Homo sapiens) (P09038 whole entry, looked up): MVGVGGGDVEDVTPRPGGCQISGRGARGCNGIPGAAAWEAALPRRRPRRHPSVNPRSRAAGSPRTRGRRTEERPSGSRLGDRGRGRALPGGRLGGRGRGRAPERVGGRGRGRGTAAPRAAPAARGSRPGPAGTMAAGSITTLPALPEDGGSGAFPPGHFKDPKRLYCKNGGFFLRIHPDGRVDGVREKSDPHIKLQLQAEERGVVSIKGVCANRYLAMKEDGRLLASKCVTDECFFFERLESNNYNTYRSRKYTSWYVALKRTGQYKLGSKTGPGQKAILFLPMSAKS
A short description of test [15]: mitochondrial membrane potential change in A549 cells, profiling panel, cell-based, JC-1 fluorescence, basal, 24 h, 100 nL (AID 1138).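 Also: A549 lung adenocarcinoma cells under basal conditions with no added stimulus; test concentration not given here.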 Particulars: higher = more signal.
For a further test, the system named is Lefty1. The test is described as follows: Lefty1 binders on small-molecule microarrays, primary screen, biochemical, small-molecule microarray, 635/667 nm fluorescence (AID 1139). The following applies: small-molecule microarray binding, fluorescence 635/667; higher = more signal.
Test [16] has as its system wheat germ agglutinin (Triticum aestivum), Alexa647-labelled. The test is described as follows: wheat germ agglutinin binders on compound microarrays, profiling panel, artefact control for SMM control-protein annotation, biochemical, small-molecule microarray, 635/667 nm fluorescence (AID 1140).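 Also: score merges 667 nm feature emission with signal to noise over triplicate slides.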 The following applies: WGA-A647 binding, 635 nm fluorescence, higher = more signal.

In test [17] the target is Luciferin 4-monooxygenase (Photinus pyralis) (UniProt P08659). In words: firefly luciferase enzyme inhibitors, primary screen, biochemical, luminescence, purified enzyme, 2006 set (AID 1141).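 Also: cell-free assay with purified firefly luciferase at 100 ng per well in PBS; test concentration not given here.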 The following applies: SteadyGlo luminescence, 30 min, higher = more signal, called active from +8 up or from −8 down.
Chain of Luciferin 4-monooxygenase (Photinus pyralis) (P08659 whole entry, looked up): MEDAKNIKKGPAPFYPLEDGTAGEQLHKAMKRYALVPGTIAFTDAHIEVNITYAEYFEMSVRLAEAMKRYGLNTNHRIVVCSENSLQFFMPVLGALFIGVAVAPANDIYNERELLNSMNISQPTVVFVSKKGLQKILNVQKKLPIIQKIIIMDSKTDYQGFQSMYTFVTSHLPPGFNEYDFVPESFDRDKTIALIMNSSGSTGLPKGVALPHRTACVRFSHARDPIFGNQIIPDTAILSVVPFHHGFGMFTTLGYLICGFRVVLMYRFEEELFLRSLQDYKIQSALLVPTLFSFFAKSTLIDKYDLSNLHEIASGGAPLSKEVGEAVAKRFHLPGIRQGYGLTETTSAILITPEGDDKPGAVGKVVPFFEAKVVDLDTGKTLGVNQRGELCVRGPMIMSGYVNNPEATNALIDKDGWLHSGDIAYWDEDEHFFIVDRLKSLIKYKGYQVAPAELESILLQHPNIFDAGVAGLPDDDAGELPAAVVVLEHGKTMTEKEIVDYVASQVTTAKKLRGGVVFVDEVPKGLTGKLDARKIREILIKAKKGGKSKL

Chain of Concanavalin-A (Canavalia ensiformis) (P02866 whole entry, looked up): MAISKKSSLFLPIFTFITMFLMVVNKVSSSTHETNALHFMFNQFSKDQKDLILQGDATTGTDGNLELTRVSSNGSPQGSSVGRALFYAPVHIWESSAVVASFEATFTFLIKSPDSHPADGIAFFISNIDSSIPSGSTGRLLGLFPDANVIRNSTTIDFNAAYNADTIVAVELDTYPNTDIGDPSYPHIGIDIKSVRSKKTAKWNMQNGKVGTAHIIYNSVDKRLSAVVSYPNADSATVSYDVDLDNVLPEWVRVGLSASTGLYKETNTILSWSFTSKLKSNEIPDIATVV

Turning to `COC(=O)[C@@]1(Cc2ccccc2)[C@H]2c3cc(C(=O)N4CCCC4)n(CCc4ccccn4)c3C[C@H]2CN1C(=O)c1ccccc1`, the composite z-score with Albumin (Bos taurus) was 1.06; in test [2], 0.682; in [3], 0.133; in test [4], 0.88; in test [5], 3.46; in [6], 0.589. The composite z-score in the test with Sam68 (KHDRBS1) is 0.761; in test [7], -0.607; in test [8], 0.606; in [9] it was -0.295; in test [10] it was 1.28; in [11], 1.34. The composite z-score in [12] is 1.01; in [13], 0.758; in [14], -0.28; in the test on Lefty1, 0.0814; in [16] it was 1.16. For the same molecule, the composite Z-score in test [1] was -1.17 (inactive). In addition, the z-score in [15] is -0.0942; in test [17], 2.38 (inactive).

With `COCC(=C=CC[C@H](O)c1ccc(OCCO)cc1)CCO`, the composite z-score was -0.173 with Albumin (Bos taurus); -0.0298 in test [2]; 0.0312 in [3]; 0.736 in test [4]; 0.368 in test [5]; 0.342 in [6]. Further, the composite z-score with Sam68 (KHDRBS1) was 0.763; in test [7] it was 0.262; in test [8], -0.155; in test [9], 0.434; in test [10] it was 0.633; in test [11], -0.225. Besides, the composite z-score in [12] is -0.142; in test [13] it was 1.41; in [14], 1.06; in the test with Lefty1, 1.56; in [16], -0.335. For the same molecule, the composite Z-score in [1] was -0.321 (inactive). For the same molecule, the z-score is 0.63 in test [15] and -1.36 (inactive) in test [17].

With `C=CCOC(=O)[C@@]1(Cc2ccccc2)C[C@H]2CO[C@H](c3ccc(OC)cc3)N2C1=O`, the composite z-score with Albumin (Bos taurus) was 0.484; in test [2], -0.0615; in [3] it was -0.107; in [4], -0.0067; in [5], 0.146; in test [6] it was 0.0469. For the same molecule, the composite z-score with Sam68 (KHDRBS1) came out at 0.168; in [7], 0.194; in [8] it was 0.192; in [9], 0.848; in [10], 0.191; in test [11] it was 0.575. Further, the composite z-score worked out at 0.494 in test [12]; 0.3 in test [13]; 0.186 in [14]; 0.55 in the test with Lefty1; 0.133 in [16]. In addition, in test [1], the composite Z-score is -0.415 (inactive). For the same molecule, the z-score was 0.272 in test [15] and -0.0402 (inactive) in test [17].

Consider `CC(C)N1C(=O)C[C@@](C(=O)O)(c2ccc([N+](=O)[O-])cc2)[C@H]1c1ccc(CO)cc1`, for which the composite z-score in the test with Albumin (Bos taurus) was -0.795; in test [2] it was -0.0947; in test [3] it was -0.0586; in test [4] it was 0.754; in test [5] it was 1.52; in [6] it was 0.0273. In addition, the composite z-score with Sam68 (KHDRBS1) is 0.69; in test [7], -1.25; in [8], 0.279; in test [9], 0.0886; in test [10], -0.619; in test [11] it was -0.0404. The composite z-score in test [12] was -1.14; in test [13], -0.82; in test [14], -0.798; with Lefty1, -1.12; in [16], -0.76. Also, the composite Z-score in [1] is 0.589 (inactive). For the same molecule, the z-score in test [15] is 0.993; in [17], -1.03 (inactive).

With `NC(=O)NCC#Cc1ccc2c(c1)[C@]1(C(=O)N2)[C@H](C(=O)N2CCN(c3ncccn3)CC2)[C@H]2C(=O)O[C@H](c3ccccc3)[C@H](c3ccccc3)N2[C@@H]1c1ccc(O)cc1`, the composite z-score in the test with Albumin (Bos taurus) is 0.151; in test [2], 0.856; in test [3], -0.0149; in test [4], 0.304; in test [5] it was 0.817; in [6], 0.102. Moreover, the composite z-score with Sam68 (KHDRBS1) turned out to be 1.2; in test [7] it was 0.864; in test [8], 0.721; in [9], 1.43; in test [10], 1.14; in test [11], 0.244. Besides, the composite z-score in [12] turned out to be 0.768; in test [13], 1.37; in [14], 1.3; in the test on Lefty1 it was 0.36; in test [16] it was 0.542. The composite Z-score in [1] was 0.953 (inactive). Further, the figures for the z-score in test [15] and in test [17] were -0.982 and -0.598 (inactive), respectively.
